NPR1 antag: Natriuretic polypeptide receptor (hNpr1) antagonism - Primary qHTS; hit rate 1.6% among 76,000; Potency, µM (top dose mostly 46.3 µM), inactives show top-dose activity change, negative = inhibition, usual class: inhibitors; HEK293 hNpr1 GloSensor cGMP, ANP-stimulated luminescence; Atrial natriuretic peptide receptor 1 (Homo sapiens), P16066; calls by dose curve; note: % is set by controls: 0 for no effect and ±100 for the full control effect; nearly all actives have a fitted effect of over 60% in size
Target sequence (P16066 whole entry, looked up): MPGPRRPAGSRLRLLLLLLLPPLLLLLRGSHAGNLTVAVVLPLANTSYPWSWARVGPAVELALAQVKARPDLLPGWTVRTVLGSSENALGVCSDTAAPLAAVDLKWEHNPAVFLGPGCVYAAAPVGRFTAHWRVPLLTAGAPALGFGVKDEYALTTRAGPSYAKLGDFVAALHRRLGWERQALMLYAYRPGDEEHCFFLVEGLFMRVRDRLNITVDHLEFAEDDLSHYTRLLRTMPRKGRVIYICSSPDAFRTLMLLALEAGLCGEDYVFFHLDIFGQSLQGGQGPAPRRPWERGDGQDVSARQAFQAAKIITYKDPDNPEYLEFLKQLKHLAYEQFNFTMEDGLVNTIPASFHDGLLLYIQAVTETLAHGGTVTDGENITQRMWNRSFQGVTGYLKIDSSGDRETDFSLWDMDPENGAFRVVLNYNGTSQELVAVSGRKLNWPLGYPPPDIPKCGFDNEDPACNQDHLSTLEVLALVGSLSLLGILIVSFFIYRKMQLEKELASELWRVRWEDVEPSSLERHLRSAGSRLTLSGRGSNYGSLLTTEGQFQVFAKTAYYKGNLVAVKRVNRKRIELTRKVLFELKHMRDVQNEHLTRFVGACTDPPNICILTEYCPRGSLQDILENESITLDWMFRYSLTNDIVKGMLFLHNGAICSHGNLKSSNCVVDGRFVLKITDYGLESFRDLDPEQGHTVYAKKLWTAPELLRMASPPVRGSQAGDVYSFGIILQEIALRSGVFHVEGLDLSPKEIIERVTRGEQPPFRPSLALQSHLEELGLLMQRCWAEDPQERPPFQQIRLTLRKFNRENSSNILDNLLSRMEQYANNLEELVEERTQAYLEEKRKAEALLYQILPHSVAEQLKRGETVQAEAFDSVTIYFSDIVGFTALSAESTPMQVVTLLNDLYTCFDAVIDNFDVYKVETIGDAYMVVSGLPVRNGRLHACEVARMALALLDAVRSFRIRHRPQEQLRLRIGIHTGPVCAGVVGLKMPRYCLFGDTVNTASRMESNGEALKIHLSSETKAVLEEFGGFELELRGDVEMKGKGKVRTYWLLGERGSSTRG
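HEK293 cells stably expressing human Npr1 and cGMP GloSensor pGS-40F, loaded 2 h with 2% GloSensor reagent, given compound 30 min at room temperature. Luminescence read before and 20 min after 0.1 nM hNppA.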
Luciferase inh: Firefly luciferase inhibition profiling of diverse chemical library using quantitative high-throughput screening; AID 1347043, 2019; Potency, µM (series often up to 115 µM), hits mostly inhibitors; purified P. pyralis luciferase, luminescence, biochemical; hit rate 2.5% among 76,000; Luciferin 4-monooxygenase (Photinus pyralis), P08659; note: % is set by controls: 0 for no effect and ±100 for the full control effect; nearly all actives have a fitted effect of over 65% in size
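Luminescence read by CCD imager after adding enzyme (10nM final) to wells holding compound, titrated in qHTS. Substrates 10uM each D-luciferin and ATP; buffer 50mM Tris acetate pH 7.5, 10mM Mg acetate, Tween-20, BSA.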
NIH3T3 tox: Cytotoxic Profiling in NIH 3T3 Cell Line of Diverse Libraries Using Quantitative High-Throughput Screening; NIH 3T3 viability, CellTiter-Glo ATP luminescence, 48-72 h; hit rate 4.3% among 94,000; Potency, µM (series often up to 96.7 µM), without a hit: at the highest dose activity change, negative = cytotoxicity, usual class: inhibitors; AID 1345082, 2018; note: % is set by controls: 0 for no effect and ±100 for the full control effect; nearly all actives have a fitted effect of over 55% in size
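Cytotoxicity was measured by CellTiter-Glo ATP luminescence after 48 or 72 h compound exposure at 37 °C. Mouse NIH 3T3 fibroblasts were seeded at 400 cells/well and dosed by 23 nL pin transfer.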
HEK293 tox: Cytotoxic Profiling in HEK 293 Cell Line of Diverse Libraries Using Quantitative High-Throughput Screening. HEK 293 viability, ATP luminescence (CellTiter-Glo), 48-72 h. Potency, µM (top dose mostly 115 µM), without a hit: at the top dose activity change, negative = cytotoxicity, hits mostly inhibitors. hit rate 6.6% among 94,000; note: % is set by controls: 0 for no effect and ±100 for the full control effect; nearly all actives have a fitted effect of over 60% in size
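Read-out: CellTiter-Glo ATP luminescence. Cells: HEK 293, 250 cells/well. Exposure: 48 or 72 hr, 37 degree Celsius.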
GPT2 inhibitor: Primary qHTS assay for inhibitors of Glutamate pyruvate transaminase 2 (GPT2); Recombinant GPT2, coupled pyruvate oxidase/HRP Amplex Red fluorescence; Potency, µM (doses to about 57.7 µM), inactives show at the top dose activity change, negative = inhibition, actives largely listed as inhibitors; hit rate 0.25% among 100,000; AID 1671188, 2021; note: % is set by controls: 0 for no effect and ±100 for the full control effect; nearly all actives have a fitted effect of over 60% in size
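Fluorescence read-out: pyruvate from GPT2 turnover coupled to pyruvate oxidase, HRP and Amplex Red (0.2mM ThPP, 0.2U/mL PO and HRP, 50uM Amplex final). Substrates 250uM a-KG, 2mM L-alanine; enzyme 10ng/uL; 30 min RT.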
NPR1 antag cnf: Natriuretic polypeptide receptor (hNpr1) antagonism - Confirmation; shares compounds with NPR1 antag; HEK293 hNpr1 cGMP GloSensor luminescence, ANP-stimulated; Potency, µM (doses to about 57.6 µM), for the others: at the top dose activity change, negative = inhibition, most hits filed as inhibitors; hit rate 76% among 1,400; AID 1347044, 2019; calls by dose curve; note: nearly all actives have a fitted effect of over 70% in size
Npr2 selectivity: Natriuretic polypeptide receptor (hNpr2) antagonism - Subtype selectivity assay; shares compounds with NPR1 antag; HEK293 hNpr2 GloSensor cGMP luminescence, CNP-stimulated; Potency, µM (doses to about 57.6 µM), without a hit: at the top dose activity change, negative = inhibition, most hits filed as inhibitors; hit rate 67% among 1,400; AID 1347046, 2019; calls by dose curve; note: nearly all actives have a fitted effect of over 70% in size
FLuc inh counter: Natriuretic polypeptide receptor (hNpr1) antagonism - Confirmation firefly luciferase (FLuc) inhibition counterscreen; shares compounds with NPR1 antag; hit rate 0.7% among 1,400; purified FLuc enzyme, luminescence, Km substrate; Potency, µM (top dose mostly 57.6 µM), for inactives: top-dose activity change, negative = inhibition, usual class: inhibitors; note: 0% is about no effect
GloSensor ctrl: Natriuretic polypeptide receptor (hNpr1) antagonism - Counterscreen GloSensor control cell line; shares compounds with NPR1 antag; HEK293 GloSensor cGMP, SNP-stimulated, luminescence; Potency, µM (top dose mostly 57.6 µM), without a hit: at the highest dose activity change, negative = inhibition, hits mostly inhibitors; hit rate 69% among 1,400; calls by dose curve; note: % is set by controls: 0 for no effect and ±100 for the full control effect; nearly all actives have a fitted effect of over 70% in size
* = called active by the depositor; i = inactive; ? = inconclusive; / = not tested or not shown; [ ] = remark or other dose. Only some compounds are listed: those with a hit (about 10% of all), similar ones and a draw of the others. Unless noted, calls come from the whole dose curve; as a rule, active = well fitted curve in the direction sought with a large enough effect; inconclusive = small, poorly fitted or top-dose-only effect, or another doubt; inactive = no such curve, though single readings can be large; an effect the other way counts as inactive or inconclusive. Potency is the fitted concentration of half-maximal effect.

SMILES	NPR1 antag	Luciferase inh	NIH3T3 tox	HEK293 tox	GPT2 inhibitor	NPR1 antag cnf	Npr2 selectivity	FLuc inh counter	GloSensor ctrl
COc1ccc(-c2cc(N3CCCN(C(=O)c4ccc(F)c(Cl)c4)CC3)n[nH]2)cc1	?	i	?	?	-20.0%	17.2µM*	13.7µM*	-0.8%	5.7%
CC(C)NC(=O)N[C@H]1C[C@@H](Cc2cc(CN3CCN(c4ccccc4)CC3)on2)C1(C)C	11.2µM*	i	?	?	-13.1%	19.3µM*	19.3µM*	-0.3%	17.2µM*
Cc1cccnc1C(C)n1cc(-c2ccccc2-c2ccco2)nn1 (stereo unspecified)	6.5%	i	-25.7%	-25.2%	2.2%	/	/	/	/
CC(C)CN(C/C=C/c1ccccc1)C(=O)C1CC2(CCNCC2)CN1 (stereo unspecified)	5.0%	i	?	?	i	/	/	/	/
CNC(=O)c1cc(C2CC2)nc2c1c(C1CCN([S+](=O)([O-])c3ccc(NC(C)=O)cc3)CC1)nn2C	/	/	-20.9%	?	/	/	/	/	/
Cc1nn2c(c1-c1ccccc1C(N)=O)N(CCCc1ccccc1)CCC2	1.12µM*	i	11.2µM*	11.2µM*	i	2.8µM*	?	-0.5%[86.2 µM]	3.53µM*
CC(=O)Nc1ccc(CNC[C@H]2COCc3nc4c(C)cccc4n32)cc1	?	i	-16.4%[138 µM]	?	i	/	/	/	/
COCC(=O)N1CCC[C@@H]1C(=O)N1CCCC(c2nc3ccncc3[nH]2)C1 (stereo partly specified)	/	/	1.1%	1.3%	i	/	/	/	/
O=C(NC1CCCN(c2cc(-c3ccc(F)cc3)[nH]n2)C1)c1ccc(F)cc1F (stereo unspecified)	1.8%	i	?	?	i	/	/	/	/
Cc1nnc2ccc(N3CCC(NC(=O)c4cccc(Cl)c4)C3)nn12 (stereo unspecified)	/	/	?	-22.0%	/	/	/	/	/
O=C1NC(=NC2CCCC2)C2(CCCN(Cc3cccnc3)C2)N1c1cc(F)cc(F)c1 (stereo unspecified)	/	/	25.1µM*	2.2%	?	-16.1%	-0.1%	2.6%	-7.7%
O=C(C1CC=CC1)N1CCC[C@H](n2c(=O)n(Cc3cccc(F)c3)c3cccnc32)C1	/	/	?	?	i	/	/	/	/
Cc1noc(C)c1CN1CCc2nc(C(=O)Nc3cccc(C(F)(F)F)c3)oc2CC1	31.6µM*	i	?	?	2.5%[88.5 µM]	28µM*	31.4µM*	-11.0%[86.2 µM]	19.8µM*
COCCN1CCCC2(CCN(c3nc(C)nc4sccc34)C2)C1=O (stereo unspecified)	?	i	?	-34.2%	i	24.3µM*	?	-1.3%	24.3µM*
OC1CC(c2cc(NCCCn3ccc4ccccc43)ncn2)C1 (stereo unspecified)	11.2µM*	i	?	?	-19.8%[11.5 µM]	19.3µM*	19.3µM*	0.2%	12.2µM*

Compound activity as filed in PubChem.
